Reference: the supplement of paper PMC10338343
± gives the standard deviation.

Test system: MILI (PIWIL2) piRISC loaded with L1MC piRNA (26 nt)
Assay: pre-steady-state target cleavage rate (min^-1); guide: L1MC piRNA 5'p-UAACUAAAUACUAUGCAAGCUGUAGG; MIWI and MILI are mouse PIWI proteins and EfPiwi is from a freshwater sponge; tags in brackets are library labels; higher = faster piRNA-guided slicing of the target
Conditions: auxiliary factor: 500 nM mouse GTSF1
In short: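 The pre-steady-state cleavage rate came from a burst-and-steady-state fit to pooled data from three Cleave-'n-Seq trials, in which uncleaved targets were sequenced and normalised to depth and to weakly complementary targets. Each reaction held 0.1 nM transcribed, DNA-blocked target RNA library and 1 nM active affinity-purified piRISC carrying one synthetic guide, with or without 500 nM GTSF1 partner protein, in HEPES–potassium acetate buffer at 33 °C for 0–8 or 0–960 min. k3 was capped at 0.0001 min^-1.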

Sequence	pre-steady-state target cleavage rate
UCCUGGAUCAGCUUGCAUAGUAAAAACAAA	0.027 ± 0.0099
UCCUGGAUGUCGAACGAUAGUAAUAAGUUA	< 0.0001
UCCUGGAUGACGUUGCAUAGUAUUUAGUAA	0.136 ± 0.022
UCCUGGAUGUCGAUGCAUAGUUAUUUAGUUA	0.00685 ± 0.0037
UCCUGGAUCAGCUUGCAUAGUUAAUAGUAA	0.0192 ± 0.0068
UCCUGGAACAGCUUGCAUAUGUAUUUAGUUA	0.00424 ± 0.0037
UCCUGCUACUCCUUGCAUAGUAUUUUCAAA	0.0369 ± 0.013
UCCUGGAUGUCGUUGCAUAGUAUUAAGUAA	0.0273 ± 0.012
UCCUGGAUCAGCUUGCAUAGUUUUUACUUA	0.00933 ± 0.0038
UCCUGGAUGUCGUUGCAUAGUAUUUACGUUA	0.231 ± 0.064
UCCUGCUACAGCUUGCAUAGUAUAAACAAA	0.0722 ± 0.022
UCCUGGAUGUCCUUGCAUAGUAUUAUCAAA [g7:g19:cont:t1A]	0.0222 ± 0.0094
UCCUGGUACUCGUUGCAUAGUAUUUAGUAA	0.0635 ± 0.029
UCCUGGAUGUCGAACCAUAGUAUUUAGCUUA	< 0.0001
UCCUGGAACAGCUUGCAUAGAUAUUAGUUA	0.0112 ± 0.0053
UCCUGGAUGUCGAUGCAUAGUAUUUAGUGA	0.0843 ± 0.016

Sequence	pre-steady-state target cleavage rate
UCCUGCUACAGCUUGCAUAGUAAAUACAAA	0.0117 ± 0.006
UCCUGGUUCAGCUUGCAUAGUAUUUACUUA	0.0561 ± 0.02
UCCUCCUACAGCUAGCAUAGUAUUUUCAAA	0.137 ± 0.027
UCCUGCUACACGAUGCAUAGUAUUUUCAAA	0.117 ± 0.034
UCCUGGAUCAGCUUGCAUACUAUAUAGUUA	0.018 ± 0.0043
UCCUGGAUGUCGAUACAUAGUAUUUAGUUA	0.0231 ± 0.0046
UCCUGGUACAGCUUGCAUAGAUUUUACAAA	0.00751 ± 0.0049
UCCUGGAUGUCGUUGCAAAGUAUUAAGUUA	0.0094 ± 0.0044
UCCUGGAUGUCCUUGACAUAGUAUUUAGUUA	0.0214 ± 0.0096
UCCUGGAUCAGCUUGCAAUGUAUUUUCAAA	0.00576 ± 0.0035
UCCUGGAUCUCCUUGCAUAGUAUUUACAAA	0.0872 ± 0.018
UCCUGGUACUGCUUGCAUAGAAUUUAGUUA	0.0381 ± 0.017
UCCUGGAUCAGCUUGCUAUGUAUUUACAAA	0.00475 ± 0.0036
UCCUGGAACAGCUUGGUAAGUAUUUAGAAA	0.0429 ± 0.015
UCCUGGAUGUCGAAGCACAGUAUUUAGUUA	0.00819 ± 0.0038
UCCUGGAUGAGCUUGCAUAGUAUAAUGUAA	0.00667 ± 0.0048

Same assay, conditions: auxiliary factor: none (no GTSF1)

Sequence	pre-steady-state target cleavage rate
UCCUGGAUGUCGAACCAUAGUAUUAGUUA	< 0.0001
UCCUGGAUGUCGUUGCAUAGUUAUUAGUUA	0.00364 ± 0.0031
UCCUGGAUGUCGUUGCAUACAAUUUAGUUA	0.00319 ± 0.0024
UCCUGGAUGUCGAAGCAUAGUAAAAUCAAA [g9:g16:cont:t1A]	< 0.0001
